High-throughput results deposited in PubChem BioAssay by National Center for Advancing Translational Sciences (NCATS).
The list is not random: actives were taken first. Their share in the collection is about 12%.
FMDV antiviral: High Throughput Screening for Foot and Mouth Disease Virus Antivirals. 1.2% of 410,000 active. FMDV antiviral cell-based qHTS. AID 1159524, 2015. Potency, µM (highest dose often 57.9 µM), for inactives: at the top dose activity change, negative = inhibition, usual class: inhibitors; calls by dose curve; tested in HEK293T cells; note: read-out not given here; potency is the fitted concentration of half-maximal effect; % is set by controls: 0 for no effect and ±100 for the full control effect; nearly all actives have a fitted effect of over 45% in size
Cycloheximide cs: Cycloheximide Counterscreen for Small Molecule Inhibitors of Shiga Toxin. cell reporter, cycloheximide protein synthesis inhibition counterscreen. max response, %. 12% of 300,000 active; in the data active = max response mostly above about 13%, no sharp cut-off; inactive = mostly below about 14%; note: read at 38.3 µM for the half of the compounds with a filed dose; 0% is about no effect
Shiga toxin inh: A qHTS for Small Molecule Inhibitors of Shiga Toxin; Vero cells, Shiga toxin protein synthesis inhibition reporter; inhibition, % at 38.7 µM; 9.2% of 290,000 active; in the data active = inhibition mostly above about 28%, no sharp cut-off; inactive = mostly below about 43%; note: 0% is about no effect
Sm TGR block: qHTS Assay for the Inhibitors of Schistosoma Mansoni Peroxiredoxins; Schistosoma mansoni thioredoxin glutathione reductase (TGR), Q962Y6; purified TGR, DTNB reduction, TNB absorbance 405 nm; Potency, µM (top dose mostly 114 µM), inactives show at the highest dose activity change, negative = inhibition, hits mostly inhibitors; 3% of 360,000 active; active = well fitted inhibition curve with a large enough effect; inconclusive = small, poorly fitted or top-dose-only effect; inactive = no such curve, though single readings can be large or run the other way; note: potency is the fitted concentration of half-maximal effect; % is set by controls: 0 for no effect and ±100 for the full control effect; nearly all actives have a fitted effect of over 60% in size
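TGR 20 nM + NADPH 100 uM (dispensed conc.), cpd preinc 15 min RT; start with NADPH (500 uM addition) then DTNB (15 mM addition). Kinetic TNB absorbance, 405 nm filter. Four-parameter Hill fit across titration.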
Starred values were filed as active, the others as inactive.

For Cc1ccc(C(=O)OCC(=O)NC2CCCC2)cc1 the results were FMDV antiviral 41%, Cycloheximide cs 32*, Shiga toxin inh 75* and Sm TGR block 10%.
`COC(=O)CNC(=O)Nc1cc(C(=O)NCc2ccc(C)cc2)ccc1N1CCCC1` gave FMDV antiviral 4% and Sm TGR block -8%.
For Fc1cccc(Cl)c1CSc1nnnn1-c1ccc2c(c1)OCO2 the results were Cycloheximide cs -5, Shiga toxin inh -19 and Sm TGR block -1%.
O=C(Nc1ccccc1)C1C2CCCCC21 (stereo not given) was read as FMDV antiviral 38%, Cycloheximide cs 22*, Shiga toxin inh 65* and Sm TGR block 3%.
`CN(C)c1ccc(CNC(=O)CN2C(=O)c3cccnc3Oc3ccc(Cl)cc32)cc1` gave FMDV antiviral 0% and Sm TGR block 0%.
O=C(NCc1ccccc1)C(=O)Nc1ccc2nc3n(c(=O)c2c1)CCCCC3 was read as FMDV antiviral -1% and Sm TGR block -2%.
`O=C(COC(=O)c1cncc(Br)c1)Nc1nnc(-c2ccccc2)o1` gave FMDV antiviral -6%.
Screening O=C(Nc1nc2c(F)cc(F)cc2s1)c1ccc([N+](=O)[O-])o1 returned FMDV antiviral -4%, Cycloheximide cs 26*, Shiga toxin inh 50* and Sm TGR block -15%.
`Cc1ccc(C(=O)c2nccn2C)cc1C` gave FMDV antiviral 31%, Cycloheximide cs 42*, Shiga toxin inh 46 and Sm TGR block 3%.
`Cc1c(CC(=O)NCCc2ccccc2)c(=O)oc2c(C)c3occ(C(C)(C)C)c3cc12` gave FMDV antiviral -16% and Sm TGR block -10%.
For NS(=O)(=O)c1ccc(NC(=O)COC(=O)c2ccc([N+](=O)[O-])s2)cc1 the results were FMDV antiviral 10%, Cycloheximide cs -1, Shiga toxin inh -3 and Sm TGR block 25µM*.
`CCOc1ccccc1Nc1ccc2cc(S(=O)(=O)N3CCCCC3)ccc2n1` gave FMDV antiviral -12% and Sm TGR block 29%.
COc1ccc(OCC(=O)N/N=C(\C)c2cccs2)cc1 was read as FMDV antiviral 43%, Cycloheximide cs -1, Shiga toxin inh -5 and Sm TGR block -29%.
`COc1cccc(Cc2nc3ccccc3nc2SCC(=O)Nc2cccc(C)c2)c1` gave FMDV antiviral 1% and Sm TGR block -3%.
CC(=O)OCCN1C(=O)c2c(C)nc3ccc(S(=O)(=O)N4CCOCC4)cc3c2C1=O was read as FMDV antiviral -15%, Cycloheximide cs -2 and Shiga toxin inh -2.
For Cc1cc2cc3c(cc2nc1SCC(=O)OC(C)C)OCCO3 the results were FMDV antiviral -3%, Cycloheximide cs 8, Shiga toxin inh -8 and Sm TGR block 2%.
Screening CCOC(=O)c1cc(NC(=O)c2ccoc2C)cc(C(=O)OCC)c1 returned FMDV antiviral 7%, Cycloheximide cs 17*, Shiga toxin inh 19 and Sm TGR block -1%.
`Cc1ccc(C)c(Cn2c(C3CC(=O)N(c4ccccc4C)C3)nc3ccccc32)c1` (stereo not given) gave FMDV antiviral -18% and Sm TGR block -11%.
O=C(O)c1cc2ccccc2oc1=O was read as FMDV antiviral 0%, Cycloheximide cs 43*, Shiga toxin inh 58* and Sm TGR block 5%.
`O=C(COC(=O)c1cccc(S(=O)(=O)N2CCc3ccccc3C2)c1)NCc1ccco1` gave FMDV antiviral 7%, Cycloheximide cs 1, Shiga toxin inh -6 and Sm TGR block 28µM*.
CCn1c(NCc2cccc(OC)c2OC)nc2ccccc21 was read as FMDV antiviral 42%, Cycloheximide cs 13, Shiga toxin inh 26* and Sm TGR block -12%.
COc1ccc(-c2cnc(C)o2)cc1S(=O)(=O)Nc1ccc(OC(F)(F)F)cc1 was read as FMDV antiviral 24% and Sm TGR block 5%.
For COc1ccc(-c2cn3nc4c(nc3n2)CCCC4)cc1 the results were FMDV antiviral -30%, Cycloheximide cs 26*, Shiga toxin inh 48* and Sm TGR block -32%.
C/C(=N/Oc1nc(C)cc(C)n1)c1ccccc1 was read as FMDV antiviral 65%, Cycloheximide cs 19*, Shiga toxin inh 50 and Sm TGR block 3%.
Screening CCCN(CC(=O)Nc1ccc(Cl)cc1Cl)C(=O)/C=C/c1ccco1 returned FMDV antiviral 4%, Cycloheximide cs 77*, Shiga toxin inh 174* and Sm TGR block -28%.
Screening COc1ccc(/C=C2\N=C(SC)N(C)C2=O)cc1 returned FMDV antiviral 29%, Cycloheximide cs 12*, Shiga toxin inh 18 and Sm TGR block 10%.
Screening CCC(=O)c1ccc(OCC(=O)c2ccc3c(c2)NC(=O)CO3)cc1 returned FMDV antiviral -8%, Cycloheximide cs -2, Shiga toxin inh -4 and Sm TGR block 6%.
`CCOC(=O)c1sc(=NC(=O)c2ccc(F)cc2)n(C)c1C` gave FMDV antiviral 17%, Cycloheximide cs 29*, Shiga toxin inh 77* and Sm TGR block 5%.
Screening O=C(c1cccc2cccc(O)c12)N1CCCCC1 returned FMDV antiviral 62%, Cycloheximide cs -6, Shiga toxin inh -6 and Sm TGR block 40µM*.
For COc1cccc(Cn2ncc3c4sc(B(O)O)cc4n(C)c3c2=O)c1 the results were Sm TGR block -2%.
CCOc1ccc(-n2nc3cc(C)c(NC(=O)CC)cc3n2)cc1 was read as FMDV antiviral -5% and Sm TGR block 5%.
`CCS(=O)(=O)N1CCN(c2cnn(-c3ccccc3)c(=O)c2Cl)CC1` gave FMDV antiviral 28%, Cycloheximide cs -3 and Shiga toxin inh 4.
`NC(N)=NS(=O)(=O)c1ccc(NC(=S)NC(=O)c2ccncc2)cc1` gave FMDV antiviral 0%, Cycloheximide cs -6, Shiga toxin inh 2 and Sm TGR block 20µM*.
`COc1cccc(N(Cc2nnc3n2CCCCC3)C(=O)Nc2cccc(Cl)c2)c1` gave FMDV antiviral 5% and Sm TGR block 3%.
Screening COc1ccc(CCn2c(=O)c3cccnc3n(CC(=O)Nc3ccc(C)cc3C)c2=O)cc1OC returned FMDV antiviral 0% and Sm TGR block 9%.
`COC(=O)c1c(-c2cccs2)csc1NC(=O)COc1ccc(C(C)C)cc1` gave FMDV antiviral -28% and Sm TGR block 12%.
Cn1c(C(=O)NCCc2ccccc2)cc2c(=O)n3ccccc3nc21 was read as FMDV antiviral 40% and Sm TGR block 0%.
For Fc1cccc(Cn2ccc(-c3ccc4c(c3)OCO4)n2)c1 the results were FMDV antiviral 37%, Cycloheximide cs 57*, Shiga toxin inh 99* and Sm TGR block 1%.
COc1ccc(OC)c(C=Nc2ccccc2-c2nc3ccccc3[nH]2)c1 was read as FMDV antiviral 11%, Cycloheximide cs 27*, Shiga toxin inh 45* and Sm TGR block 0%.
`CCCn1nnc2ccccc2c1=O` gave FMDV antiviral 0%, Cycloheximide cs 7, Shiga toxin inh -7 and Sm TGR block -2%.
